Screens as filed in PubChem.
Sampled rows, rich in hits. Any-hit rate of the full collection: about 3.9%.
Anthrax LF inh2 = Bacillus anthracis LF protease inhibitors, primary screen, biochemical, multiplex microsphere, MLPCN library; 360,000 tested, 0.12% active; inhibition, % at 10 µM; Lethal factor (Bacillus anthracis), P15917; multiplex microsphere protease cleavage assay; also: plate controls were buffer without enzyme for full effect and enzyme alone for no effect
Target sequence (P15917 whole entry, looked up): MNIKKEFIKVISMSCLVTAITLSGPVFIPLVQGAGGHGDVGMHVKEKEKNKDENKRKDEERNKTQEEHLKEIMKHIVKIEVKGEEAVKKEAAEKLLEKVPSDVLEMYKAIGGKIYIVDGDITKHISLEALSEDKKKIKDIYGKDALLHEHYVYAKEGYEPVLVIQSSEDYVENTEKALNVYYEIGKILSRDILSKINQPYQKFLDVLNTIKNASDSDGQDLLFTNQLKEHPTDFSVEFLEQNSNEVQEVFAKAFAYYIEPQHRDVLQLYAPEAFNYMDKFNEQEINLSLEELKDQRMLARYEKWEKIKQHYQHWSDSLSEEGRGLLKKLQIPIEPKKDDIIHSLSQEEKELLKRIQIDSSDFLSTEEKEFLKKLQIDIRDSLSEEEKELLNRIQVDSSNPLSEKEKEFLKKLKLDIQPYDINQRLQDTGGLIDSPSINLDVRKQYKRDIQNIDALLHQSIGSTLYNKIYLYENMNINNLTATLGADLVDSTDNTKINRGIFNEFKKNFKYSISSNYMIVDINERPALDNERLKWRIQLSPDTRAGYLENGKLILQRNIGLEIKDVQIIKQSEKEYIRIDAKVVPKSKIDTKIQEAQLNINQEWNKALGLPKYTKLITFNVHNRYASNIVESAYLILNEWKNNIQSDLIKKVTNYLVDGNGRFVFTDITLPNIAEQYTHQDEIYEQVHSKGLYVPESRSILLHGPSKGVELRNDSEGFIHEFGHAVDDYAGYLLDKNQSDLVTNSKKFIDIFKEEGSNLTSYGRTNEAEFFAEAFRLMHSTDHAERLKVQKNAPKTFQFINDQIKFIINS
Autofluor counter = compound fluorescence in toxin protease inhibitor counterscreen; compound autofluorescence counterscreen, microsphere flow cytometry; hits give high values; fluorescence intensity (test concentration not listed); 360,000 tested, 3.1% active; in the data active = fluorescence intensity above about 16000; inconclusive = no clear call, values can overlap the other calls
BoNT A protease = BoNT/A light chain protease inhibitors, primary screen, biochemical, flow cytometry, MLPCN library | Botulinum neurotoxin type A light chain protease (Clostridium botulinum A str. ATCC 3502) | 360,000 tested, 0.17% active | multiplex microsphere protease substrate cleavage | inhibition, % at 10 µM; also: plate controls were buffer without enzyme for full effect and enzyme alone for no effect
3CLpro inhibitor = SARS-CoV 3CLpro protease inhibitors, primary screen, biochemical, quenched FRET | Replicase polyprotein 1ab (Severe acute respiratory syndrome coronavirus), P0C6X7 | recombinant SARS-CoV 3CLpro, quenched FRET peptide cleavage | inhibition, % at 6 µM | 290,000 tested, 0.14% active | AID 1706, 2009; in the data active = inhibition above about 12%
BoNT F protease = BoNT/F light chain protease inhibitors, primary screen, biochemical, flow cytometry, MLPCN library; Multiplex microsphere protease cleavage assay; 360,000 tested, 0.22% active; Botulinum neurotoxin type F light chain protease (Clostridium botulinum); inhibition, % at 10 µM; in the data active = inhibition above about 35%, passing the limit was not always enough; inconclusive = no clear call, values can overlap the other calls; also: plate controls were buffer without enzyme for full effect and enzyme alone for no effect
VHR inh abs = VHR1 phosphatase inhibitors, primary screen, biochemical, absorbance, uHTS | recombinant VHR phosphatase, pNPP absorbance | 290,000 tested, 0.52% active | inhibition, % at 13.3 µM | AID 1654, 2009; in the data active = inhibition above about 50%
Numbers without * were called inactive; ? = inconclusive; nt = not tested or not shown. Rule as the data show it, unless noted: active = inhibition above about 30%; inconclusive = no clear call, values can overlap the other calls; inactive = below that.

SMILES	Anthrax LF inh2	Autofluor counter	BoNT A protease	3CLpro inhibitor	BoNT F protease	VHR inh abs
Cc1sc2nc(C)n(/N=C/c3ccccc3)c(=O)c2c1C	-6	9196	-2	-1	-2	5
Cc1ccc(N(Cc2ccccc2)C(=O)c2cccc(S(=O)(=O)N3CCOCC3)c2)cc1	3	4639	-2	nt	0	nt
CCNC(=O)CSc1nnc(-c2ccc(OC)cc2)n1CC(C)C	-10	21420*	3	7	2	18
O=C(NCCN1CCOCC1)c1cc(-c2ccc(Cl)c(Cl)c2)on1	-1	5942	-1	-1	-9	20
Cc1nc2ccc(NC(=S)N3CCN(c4ccccn4)CC3)cc2nc1C	-2	2391	2	-4	0	-9
COc1ccc(C(=O)Nc2nc3cc(OC)c(OC)cc3c(=O)[nH]2)cc1	-2	25582*	-3	0	-5	4
Cc1ccc(S(=O)(=O)N2CCCC2C(=O)Nc2nc3ccccc3s2)cc1 (stereo not drawn)	-5	20751*	0	2	-3	-2
COc1ccc(-c2nnc(N)s2)cc1	-6	23923*	-1	4	-5	19
CCCNC(=O)COC(=O)c1ccccc1OCc1ccc(Cl)cc1	-3	4247	1	3	-11	17
CC(C)CCNC(=O)CSc1nc2ccccc2c(=O)[nH]1	-4	17172*	-3	0	-6	-10
Fc1cccc(C[n+]2csc3ccccc32)c1	-3	17119*	-3	4	-9	13
CC(C)OCCCNC(=O)c1ccc(CS(=O)(=O)Cc2ccccc2F)o1	-2	20731*	0	0	0	17
Cc1cc(C(=O)N/N=C/c2ccc(-c3cccc(Br)c3)o2)n[nH]1	-8	4453	-2	-3	14	-11
CC(=O)Nc1ccc(-c2ccnc3c2CC(C(=O)Nc2cccnc2)O3)cc1 (stereo not drawn)	-11	4070	0	nt	0	nt
Clc1ccc(N2CCN(Cc3ccco3)CC2)cc1	12	3960	0	-10	?	2
